# Source: PubChem BioAssay (EPA / NIEHS)
# Inconclusive results are not listed. Activity calls are given as the source filed them. Rule for the calls: active = hit-call score of the fitted dose curve at least 0.9, where 1 is the maximum; inconclusive = response in the unintended direction; inactive = score below 0.9.
# Assay: TOX21_PR_LUC_Followup_Antagonist_viability: Viability Assessment in the Tox21 HEK293 Progesterone Receptor (PR) Antagonism Luciferase Follow-Up Assay (AID 2283940)
# How it was run: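 HEK293-PR-A-luc, 3,000 cells/well; 5 h at 37C/0% CO2; compound pin transfer; 16 h incubation; CellTiter-Glo ATP luminescence, signal loss = cytotoxicity.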
row,SMILES,outcome
1,CC(=O)O[C@@H]1CC2C3CCc4cc(OC(=O)c5ccccc5)ccc4C3CCC2(C)[C@H]1OC(C)=O (some centres not stated),inactive
2,CC(=O)OCC(=O)[C@@]1(O)CC[C@H]2[C@@H]3CCC4=CC(=O)CC[C@]4(C)[C@H]3C(=O)C[C@@]21C,inactive
3,C[C@@H]1C[C@H]2[C@@H]3C[C@H](F)C4=CC(=O)C=C[C@]4(C)[C@@]3(F)[C@@H](O)C[C@]2(C)[C@@]1(O)C(=O)CO,inactive
4,Clc1ccccc1CN1CCc2sccc2C1,inactive
5,CC(=O)OCC(=O)[C@H]1CC[C@H]2[C@@H]3CCC4=CC(=O)CC[C@]4(C)[C@H]3CC[C@]12C,inactive
6,C[C@@H]1CC(=O)NN=C1c1ccc(NN=C(C#N)C#N)cc1,inactive
7,CCC(=O)Oc1ccc2c(c1)CC[C@@H]1[C@@H]2CC[C@@]2(C)[C@H]1C[C@@H](OC(=O)CC)[C@@H]2OC(=O)CC,inactive
8,COC(=O)C1=C(C)NC(C)=C(C(=O)OC(C)C)C1c1cccc2nonc12 (configuration not stated),inactive
9,C/C=C1\C(=O)C[C@H]2[C@@H]3CCC4=CC(=O)CC[C@]4(C)[C@H]3CC[C@]12C,inactive
10,C[C@@H]1C[C@H]2[C@@H]3CCC4=CC(=O)C=C[C@]4(C)[C@@]3(F)[C@@H](O)C[C@]2(C)[C@@]1(O)C(=O)COC(=O)c1ccncc1,inactive
11,C/C=C1/C(=O)C[C@H]2[C@@H]3CCC4=CC(=O)CC[C@]4(C)[C@H]3CC[C@]12C,inactive
12,CC(=O)O[C@H]1CC[C@@]2(C)C(=CC[C@@H]3[C@@H]2CC[C@]2(C)C(C(C)=O)=CC[C@@H]32)C1,inactive
